Wnt act = Wnt/beta-catenin pathway activators, primary screen, cell-based, plate reader, single point. Wnt/beta-catenin reporter cell assay, activator. activation, % at 9.35 µM. 300,000 compounds, 1.2% hits; in the data active = activation above about 30%, passing the limit was not always enough; inconclusive = no clear call, values can overlap the other calls;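 also: 0% = neutral control wells and 100% = positive control wells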
MITF act = activators of MITF-driven TRPM1 promoter reporter, primary screen, cell-based, SK-MEL-5, luciferase, single point. SK-MEL-5 TRPM1-promoter luciferase, 24 h; % of positive control, neutral wells = 0. activation, % at 12.5 µM. 300,000 compounds, 0.75% hits. AID 588334, 2011;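 active = mean activation of at least 80% with every replicate also reaching 80%; inconclusive = mean reaches 80% but some replicate falls short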;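 also: 0% = neutral control wells and 100% = parthenolide positive control wells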
HSF1 inhib = HSF1 inhibitors in luciferase reporter cells, primary screen, cell-based, NIH3T3, luminescence | NIH3T3-HGL HSE-luciferase, MG132-induced, luminescence 8 h; active compounds read low | activity change, negative = inhibition, % at 7.5 µM (by protocol) | 300,000 compounds, 0.77% hits | AID 2098, 2009;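 active = more than half of replicate wells show activity change below -50%, luminescence cut by over half; inconclusive = some wells, but at most half, below -50%; inactive = no replicate well below -50%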;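 also: luciferase reports HSF-1 transcriptional activity via heat shock element; 0% = median of DMSO wells and -100% = zero luminescence signal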
HSF-1 act = HSF-1 activators, primary screen, NIH3T3-HGL cells, MG132 stress, luminescence, single point | NIH3T3-HGL HSF-1 luciferase reporter, 8 h; 100% = twice DMSO control signal | activation, % at 9 µM | 300,000 compounds, 1.7% hits | AID 504408, 2011;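 active = mean replicate activation of at least 50% with a set share of replicates each reaching 50%; inconclusive = only one of those two conditions met; inactive = mean below 50% and too few replicates reaching it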;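 also: 0% = median of the neutral control wells and 100% = twice that signal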
esBAF inh = Bmi1 luciferase reporter increase in mESCs, primary screen, esBAF inhibitor project, mouse ES cells, Bmi1 luciferase knock-in, single point; 24 h; 100% = twice the neutral-well signal; reporter increase, % at 12.5 µM; 350,000 compounds, 2% hits; in the data active = activation above about 40%; inconclusive = no clear call, values can overlap the other calls;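 also: 0% = median of the plate's neutral control wells and 100% = double that signal; a rise in the Bmi1 reporter signal indicates esBAF inhibition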
Starred values were filed as active, the others as inactive; ? = inconclusive; nt = no result given. An excerpt weighted towards active compounds, which were near 3.9% of everything screened.

SMILES	Wnt act	MITF act	HSF1 inhib	HSF-1 act	esBAF inh
CSc1ccccc1NC(=O)c1cc(-c2ccc3c(c2)OCO3)on1	11	66	0	14	48*
CCS(=O)(=O)Nc1ccc2c(c1)C(=O)N(C)C[C@H](OC)[C@H](C)CN(C(=O)CN(C)C)[C@H](C)CO2	nt	nt	nt	nt	-1
CCCNC(=O)N1C[C@@H]2[C@H](c3ccccc31)[C@@H](CO)N2C(=O)c1ccccc1	nt	nt	nt	nt	0
CC(C)Oc1ccc(N2C(=O)c3ccccc3C2=O)cc1	nt	2	8	58*	26
COc1ccc(-c2nc3ccccc3[nH]2)cc1	17	7	-2	4	nt
CO[C@H]1CN(C)C(=O)c2cc(NC(=O)c3nc4ccccc4s3)ccc2OC[C@H](C)N(Cc2cncnc2)C[C@H]1C	nt	nt	nt	nt	-13
N#C[C@@H]1[C@H](c2ccc(C3=CCCCC3)cc2)[C@@H](CO)N1C(=O)CN1CCOCC1	nt	nt	nt	nt	-2
Cc1cccnc1NC(=S)NC(=O)c1cccs1	34*	33	-14	-23	15
CCCCn1nnc(NC(=O)c2ccc(-c3cccc(Cl)c3)o2)n1	nt	32	3	9	10
CCOC(=O)CC(NC(=O)c1cc2cccc(OC)c2oc1=O)c1ccc(OC)cc1 (configuration not stated)	6	59	11	32	50*
CCC(C)c1ccc(Nc2ncccc2C#N)cc1 (configuration not stated)	nt	49	11	28	81*
CCOc1ccc(Nc2ccnc3cc(Cl)ccc23)cc1	8	10	-13	-4	5
CCCNC(=O)N[C@@H]1C=C[C@@H](CC(=O)NC2CCC2)O[C@@H]1CO	nt	nt	nt	nt	-1
c1ccc(Nc2nc3ccccc3n3nnnc23)cc1	13	10	9	-1	75*
CCOc1ccc2nc(SCc3ccc(OC)cc3)sc2c1	nt	21	14	12	nt
O=c1oc2ccccc2c(O)c1CN1CCCCC1	nt	nt	-6	-4	-6
CO[C@H](CN(C)C(=O)c1ccccc1F)[C@@H](C)CN([C@@H](C)CO)S(=O)(=O)c1ccc(F)cc1	nt	nt	nt	nt	1
O=S(=O)(Nc1cccc2ccccc12)c1ccccc1	6	-13	52	61*	nt
CC(=O)c1csc(COc2ccc(Cl)cc2)n1	?	51	24	61*	32
Cc1ccccc1NC(=O)C[C@H]1CC[C@H]2[C@@H](COc3ccc(NC(=O)C4CCC4)cc3C(=O)N2C)O1	nt	nt	nt	nt	7
CCN(C[C@H]1N[C@H](CO)[C@H]1c1ccccc1)C(=O)c1ccncc1	nt	nt	nt	nt	-1
O=C(COc1ccccc1Br)NC(=O)NC1CCCC1	11	141*	nt	nt	39
Cc1ccc(C)c(NC(=S)c2ccccn2)c1	36*	13	13	31	46*
CCN(CC)CC(=O)Nc1ccc(C)cc1Br	3	36	7	5	12
CC1=Nc2ccccc2/C1=C/c1nc(-c2ccc(C)s2)oc1O	-1	13	51	58*	nt
SMILES	Wnt act	MITF act	HSF1 inhib	HSF-1 act	esBAF inh
C/C(=N\Nc1nc(C)c(C)s1)c1ccc([N+](=O)[O-])cc1	1	19	18	40	nt
CC(C)c1nc2ccccc2c2nnc(SCC(=O)NCc3ccco3)n12	nt	8	-60*	-69	nt
C1CCC(Nc2nnnn2C2CCCCC2)CC1	-2	nt	-59*	-65	-6
COc1cccc(-c2nnn(CC(C)=O)n2)c1	nt	82*	33	?	nt
CC(C)(C)C(=O)Nc1sc2c(c1C#N)CCN(Cc1ccccc1)C2	-2	nt	18	57*	6
O=C(Cc1ccc(Br)cc1)N1CCc2ccccc2C1	5	nt	69	98*	53*
COc1cccc2c1C(=O)c1ccc3ccccc3c1C2=O	nt	41	16	13	47*
Cc1cc(C(=O)Nc2ccc3ccccc3c2)c(C)o1	34*	70	31	66*	1
Cc1nn(-c2ccc(N3CCCCC3)nn2)c(C)c1CCC(=O)Nc1cccc(F)c1	19	97*	7	20	64*
C[C@H]1CN([C@@H](C)CO)C(=O)Cc2cc(NC(=O)Nc3ccccc3)ccc2O[C@H]1CN(C)C(=O)Nc1ccc(C(F)(F)F)cc1	nt	nt	nt	nt	0
CN1C(=O)c2cc(NS(C)(=O)=O)ccc2OC[C@H]2O[C@@H](CC(=O)NCc3ccccc3)CC[C@H]21	nt	nt	nt	nt	-5
Cn1c(NC(=O)/C=C/c2ccc(Cl)c(Cl)c2)cc(=O)n(C)c1=O	nt	53	44	56*	nt
O=C(C[C@H]1CC[C@H]2[C@@H](COC[C@@H](O)CN2Cc2ccccc2F)O1)N[C@H]1CCN(Cc2ccccc2)C1	nt	nt	nt	nt	-2
O=C(CSc1ccccc1F)Nc1ccc2c(c1)OCO2	5	99*	nt	nt	30
Fc1ccc(/C=C2\CCCC3=C2Nc2ncnn2C3c2ccc(F)cc2)cc1 (configuration not stated)	nt	nt	66	98*	-22
CCC(c1nnnn1Cc1ccccc1)N(Cc1ccco1)Cc1cc2cc(OC)ccc2[nH]c1=O (configuration not stated)	13	4	14	16	9
Cc1noc(C)c1NC(=O)N(C)C[C@@H]1OCCCC[C@H](C)Oc2ccc(NC(=O)C3CCCCC3)cc2C(=O)N([C@H](C)CO)C[C@H]1C	nt	nt	nt	nt	2
Cc1ccccc1NS(=O)(=O)c1ccc2c(c1)NC(=O)CO2	-7	-3	8	61*	nt
COc1cccc(NC(=O)N(C)C[C@@H]2Oc3cc(C#Cc4ccc(F)cc4)ccc3S(=O)(=O)N([C@H](C)CO)C[C@H]2C)c1	nt	nt	nt	nt	-7
CCSc1nnc(Nc2ccc(C)cc2)s1	nt	89*	17	35	83*
COc1ccccc1CNC(=O)N1CCN(c2ccccc2C)CC1	-1	-5	-72*	-78	8
CC(c1ccccc1)n1cnc2ccccc21 (configuration not stated)	-4	-2	-2	5	0
CN(C)c1ccc(C=C2SC(=S)NC2=O)cc1	-1	21	nt	nt	54*
CCc1cnc(N2[C@@H](C#N)[C@H](c3ccc(C#Cc4ccccc4F)cc3)[C@@H]2CO)s1	nt	nt	nt	nt	11
Cc1noc(C)c1NC(=O)Nc1ccc2c(c1)C(=O)N([C@@H](C)CO)C[C@@H](C)[C@H](CN(C)C(=O)Nc1cccc3ccccc13)OCCCC[C@@H](C)O2	nt	nt	nt	nt	5
COC(=O)Cn1c2ccc(OC)cc2c2nc(C)sc21	-4	nt	33	88*	nt
NS(=O)(=O)c1ccc(N/N=C/C=C/c2ccccc2[N+](=O)[O-])cc1	25	64	19	?	83*
Cc1cc(NC(=O)CSc2nc3c(sc4ccccc43)c(=O)n2CCCN2CCOCC2)n[nH]1	-13	nt	41	64*	13
C/C(=N\OC(=O)c1ccc(F)cc1)c1ccc(F)c(F)c1	0	nt	20	54*	nt

High-throughput results as filed in PubChem.
